Results: PubChem BioAssay AID1781 (National Center for Advancing Translational Sciences (NCATS), 2009)
Results filed as inconclusive are left out. Calls of active or inactive are those of the source. The call rests on the fitted dose curve; in most records, active means well fitted curve in the direction sought with a large enough effect; inconclusive means small, poorly fitted or top-dose-only effect, or effect the other way, or another doubt; inactive means no such curve, though single readings can be large or run the other way.

target: Pyruvate kinase PKLR (Homo sapiens) (UniProt P30613); test: Confirmation Concentration-Response Assay for Activators of Human Liver Pyruvate Kinase; conditions: purified hPK-L, Kinase-Glo ATP luminescence, 1 h; series mostly up to 57.5 µM
Sequence (P30613 whole entry, looked up): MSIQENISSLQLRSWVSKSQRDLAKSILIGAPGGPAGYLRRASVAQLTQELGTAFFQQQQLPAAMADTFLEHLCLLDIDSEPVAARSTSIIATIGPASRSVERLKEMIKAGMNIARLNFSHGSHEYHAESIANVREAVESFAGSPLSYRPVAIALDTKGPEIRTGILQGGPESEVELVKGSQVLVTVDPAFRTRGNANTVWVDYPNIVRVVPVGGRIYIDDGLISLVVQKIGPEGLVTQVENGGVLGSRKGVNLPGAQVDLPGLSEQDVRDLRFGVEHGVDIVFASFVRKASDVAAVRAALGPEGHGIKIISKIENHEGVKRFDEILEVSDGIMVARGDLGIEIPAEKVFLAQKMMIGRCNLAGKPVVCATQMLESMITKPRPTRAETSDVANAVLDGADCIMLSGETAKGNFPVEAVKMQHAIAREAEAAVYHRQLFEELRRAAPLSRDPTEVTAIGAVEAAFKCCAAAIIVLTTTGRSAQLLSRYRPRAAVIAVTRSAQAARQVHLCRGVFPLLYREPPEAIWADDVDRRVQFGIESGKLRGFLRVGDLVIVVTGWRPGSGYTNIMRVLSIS
Description: Confirmatory assay NIH Chemical Genomics Center [NCGC] Matthew G. Vander Heiden, M.D., Ph.D. [Harvard Medical School, 77 Avenue Louis Pasteur, Boston, MA 02115] NCGC Assay Overview: Human pyruvate kinase liver (hPK-L) enzyme was supplied as a highly purified (>95% pure) preparation from Harvard Medical School and assayed for its ability to generate ATP from ADP using phosphoenolpyruvate (PEP) as a substrate. ATP generation was detected in a coupled reaction by luciferase-mediated luminescence, an ATP-dependent process. Pyruvate kinase substrates, PEP and ADP, were present in the assay at Km and approximately 10-fold below Km respectively. The enzyme was assayed at an intermediate level of activity to screen for both inhibitors and activators.
NCGC Assay Protocol Summary for L-isoform: Three uL of substrate mix (at r.t.) in assay buffer (50 mM Imidazole pH7.2, 50 mM KCl, 7 mM MgCl2, 0.01% Tween 20, 0.05% BSA) was dispensed into white solid bottom 1,536 well microtiter plates so that the final concentrations of substrates in the assay were 0.1 mM ADP and 0.5 mM PEP. 23 nL of compound were delivered by a pin tool and 1 uL of enzyme mix (final concentration of 0.1 nM) in assay buffer (4 degree Celsius) was added. Plates were incubated at room temperature for 1 hour. Two uL of detection mix (Kinase-Glo, Promega; at 4 degree Celsius protected from light) was added and luminescence read by a ViewLux (Perkin Elmer) at 1 second exposure/plate. Data were normalized to the uninhibited (row 31). Additionally, a no enzyme and 5-fold enzyme control was dispensed in row 32, split equally between the two conditions.

outcome, inactive:
Cc1cc2c(s1)c1cnn(Cc3cccc(Cl)c3)c(=O)c1n2C
Cc1cc2c(s1)c1cnn(Cc3ccc(F)cc3)c(=O)c1n2C
Cc1cc2c(s1)c1cnn(Cc3c(F)cccc3Cl)c(=O)c1n2C
Cc1cc2c(s1)c1cnn(Cc3ccc(C(F)(F)F)cc3F)c(=O)c1n2C
Cc1cc2c(s1)c1cnn(Cc3c(F)c(F)cc(F)c3F)c(=O)c1n2C
Cc1cc2c(s1)c1cnn(Cc3ccccc3Cl)c(=O)c1n2C
O=S(=O)(NCCCCCNS(=O)(=O)c1c(F)cccc1F)c1ccc2c(c1)OCCO2
Cn1c2cc(B(O)O)sc2c2cnn(Cc3ccccc3F)c(=O)c21
CC(C)c1cc2c(s1)c1cnn(Cc3ccccc3F)c(=O)c1n2C
C[C@@H]1CN(S(=O)(=O)c2ccc3c(c2)OCCO3)CCN1S(=O)(=O)c1c(F)cccc1F
O=S(=O)(c1ccc2ccccc2c1)N1CCN(S(=O)(=O)c2c(F)cccc2F)CC1
O=S(=O)(c1cccc(C(F)(F)F)c1)N1CCN(S(=O)(=O)c2ccc3c(c2)OCCO3)CC1
Cc1cc2c(s1)c1cnn(Cc3cccc(F)c3)c(=O)c1n2C
CC(=O)c1cc2c(s1)c1cnn(Cc3ccccc3F)c(=O)c1n2C
CC(=O)Nc1cc2c(s1)c1cnn(Cc3ccccc3F)c(=O)c1n2C
Cc1cc2[nH]c3c(=O)n(Cc4ccccc4F)ncc3c2s1
CSc1cc2c(s1)c1cnn(Cc3ccccc3F)c(=O)c1n2C
Cc1cc2c(s1)c1cnn(Cc3ccccc3)c(=O)c1n2C
Cc1cc2c(s1)c1cnn(Cc3c(F)cccc3F)c(=O)c1n2C
COc1ccc(S(=O)(=O)N2CCN(S(=O)(=O)c3c(F)cccc3F)CC2)cc1
Cn1c2cc(C#N)sc2c2cnn(Cc3ccccc3F)c(=O)c21
CCn1c2cc(C)sc2c2cnn(Cc3ccccc3F)c(=O)c21
CC(O)c1cc2c(s1)c1cnn(Cc3ccccc3F)c(=O)c1n2C (stereo not given)
Cc1cc2c(s1)c1cnn(Cc3ccc(C(C)C)cc3)c(=O)c1n2C
O=C(c1ccc2c(c1)OCCO2)N1CCN(S(=O)(=O)c2c(F)cccc2F)CC1
CN1CCOc2ccc(S(=O)(=O)N3CCN(S(=O)(=O)c4c(F)cccc4F)CC3)cc21
Cc1cc2c(s1)c1c(C)nn(Cc3ccccc3F)c(=O)c1n2C
O=S(=O)(NC1CCN(S(=O)(=O)c2ccc3c(c2)OCCO3)C1)c1c(F)cccc1F (stereo not given)
Cc1cc2c(s1)c1cnn(Cc3cccc(F)c3F)c(=O)c1n2C
Cc1ccc(Cn2ncc3c4sc(C)cc4n(C)c3c2=O)cc1
N#Cc1ccc(S(=O)(=O)N2CCN(S(=O)(=O)c3ccc4c(c3)OCCO4)CC2)cc1
COc1ccc(S(=O)(=O)N2CCN(S(=O)(=O)c3ccc4c(c3)OCCO4)CC2)cc1
COc1cc(F)c(S(=O)(=O)N2CCN(S(=O)(=O)c3ccc4c(c3)OCCO4)CC2)c(F)c1
Cc1cc2c(s1)c1cnn(Cc3ccc(C)c(F)c3F)c(=O)c1n2C
CC1(C)CCc2cc(S(=O)(=O)N3CCN(S(=O)(=O)c4c(F)cccc4F)CC3)ccc2O1
O=S(=O)(c1ccc2c(c1)OCCCO2)N1CCN(S(=O)(=O)c2c(F)cccc2F)CC1
COc1ccc(Cn2ncc3c4sc(C)cc4n(C)c3c2=O)cc1F
Cc1cc2c(s1)c1cnn(Cc3ccc(F)cc3F)c(=O)c1n2C
Cc1cc2c(s1)c1cnn(Cc3cc(C(F)(F)F)cc(Cl)c3F)c(=O)c1n2C
CCCCCn1ncc2c3sc(C)cc3n(C)c2c1=O
